High-throughput results deposited in PubChem by The Scripps Research Institute Molecular Screening Center.
A selection: hits, their analogues and other compounds. The true share with any hit is near 2.8%.
MsrA inh: bovine MsrA enzyme inhibitors, primary screen, biochemical, absorbance, HTS. Methionine sulfoxide reductase A (Bos taurus). 0.75% of 360,000 active. AID 651718, 2012. inhibition, % at 15.5 µM. purified bovine MsrA, absorbance read-out; in the data active = inhibition above about 4.5%
SMARCA2 act: SMARCA2 (BRM) function activators, primary screen, cell-based, luminescence, high throughput. 1% of 370,000 active. MG213 cells, MMTV-luciferase reporter, dexamethasone, overnight. activation, % at 9.1 µM; in the data active = activation above about 7.8%
bovine MsrA act: bovine MsrA enzyme activators, primary screen, biochemical, absorbance, HTS. Methionine sulfoxide reductase A (Bos taurus). purified bovine MsrA, absorbance read-out. activation, % at 10.6 µM. 0.3% of 360,000 active. AID 602163, 2012; in the data active = activation above about 7.5%
KLK7 zymogen act: proKLK7 zymogen activators, primary screen, biochemical, fluorescence intensity; purified proKLK7, EDANS-DABCYL substrate fluorescence; 100% is mature enzyme control, 0% vehicle; AID 652039, 2013; Kallikrein-7 (Homo sapiens), P49862; 0.9% of 370,000 active; activation, % at 7 µM;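 active = activation above the mean of all tested compounds plus 3 SD, computed per campaign excluding outliers beyond control limits, cut at about 13% in these data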
Target sequence (P49862 whole entry, looked up): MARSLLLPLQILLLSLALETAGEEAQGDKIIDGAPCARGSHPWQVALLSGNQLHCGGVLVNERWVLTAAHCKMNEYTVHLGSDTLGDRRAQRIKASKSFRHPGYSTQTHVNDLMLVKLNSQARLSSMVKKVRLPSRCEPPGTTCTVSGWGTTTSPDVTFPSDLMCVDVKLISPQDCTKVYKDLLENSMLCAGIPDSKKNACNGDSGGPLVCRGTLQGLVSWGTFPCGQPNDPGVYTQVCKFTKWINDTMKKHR
Numbers stand for hits; - = inactive; . = no result given.

SMILES	MsrA inh	SMARCA2 act	bovine MsrA act	KLK7 zymogen act
CCN(CC)c1ccc(N=Cc2ccc(N(CC)CC)cc2O)cc1	4.6	-	-	-
CCC(=O)c1cc2c(C)cc(=O)oc2c(C)c1O	-	-	-	-
CNc1cc(-c2cccc(C(=O)N3CCOCC3)c2)ncn1	-	-	-	-
O=C(c1ccc2c(=O)n(Cc3ccccc3)c(=S)[nH]c2c1)N1CCOCC1	-	-	-	-
O=C(Nc1nccs1)c1ccccc1N=Cc1ccccc1	-	-	-	41.9
O=[N+]([O-])c1cc(S(=O)(=O)N2CCCC2)ccc1N/N=C/c1ccccn1	-	-	-	-
C[C@@H]1CN(Cc2nnnn2CC(=O)NCCCn2cccn2)C[C@H](C)O1	-	7.9	-	-
Cc1ccc(CC(=O)N2CCN(S(=O)(=O)c3ccccc3)CC2)cc1C	4.6	-	-	-
COc1cccc(-n2ccnc2SCC(=O)N2CCc3ccccc32)c1	-	-	-	-
NC(=S)N/N=C1\CC(n2nnnc2-c2ccccc2Cl)C2COC1O2 (configuration not stated)	-	7.8	-	-
CCN(CC)c1ccc(/C=N/NC(=O)OC)c(O)c1	7.2	-	-	-
CNc1ncn(-c2c(C)cccc2C)c(=O)n1	-	-	.	-
CC(=O)c1ccc(Nc2nc(C(C)N)cs2)cc1 (configuration not stated)	4.6	-	-	-
CN(C)S(=O)(=O)c1ccc(/C(O)=C2/C(=O)C(=O)N(CCN3CCCCC3)C2c2cccnc2)cc1 (configuration not stated)	4.9	-	-	-
CC1=C(C#N)C(=O)NC(=O)/C1=C\c1ccc(-c2cc(C)c(C)cc2[N+](=O)[O-])o1	9.0	-	-	-
COC(=O)C[C@H]1CC[C@H]2[C@H](COc3ccc(NC(=O)Nc4ccccc4F)cc3C(=O)N2C)O1	.	7.9	.	-
CC(C)(C)n1nc(C2CC2)c(Br)c1NC(=O)c1ccc(Cl)cc1	-	-	.	-
O=c1c2ccccc2nnn1CSc1nc2ccccc2[nH]1	-	14	-	-
CCc1nc2ccc(C(=O)NCCC(C)C)cn2c1N(CC)CCOC	-	-	-	-
CCC(=O)N1c2ccccc2NC2=C(C(=O)CC(c3ccco3)C2)C1c1ccco1 (configuration not stated)	4.6	-	-	-
Nc1c(-c2ccc(Cl)cc2)cnc2c(-c3ccccc3)cnn12	-	7.9	-	-
COc1ccccc1N1CCN(c2ncnc3nc[nH]c23)CC1	-	7.9	-	-
CN(C)c1ccc(C=Nc2ccccc2C(N)=O)cc1	5.6	-	-	-
CCOC(=O)c1sc(NC(=O)c2ccco2)nc1-c1ccccc1	-	7.9	-	-
Cc1ccc(C)c(OCCC(=O)OCC(=O)Nc2ccc(N3CCOCC3)cc2)c1	-	-	-	-
SMILES	MsrA inh	SMARCA2 act	bovine MsrA act	KLK7 zymogen act
CCOC(=O)CN1CCCc2nc(C)c(C)cc21	-	-	.	28.8
COCC(=O)N(C)c1nnc(-c2cnccn2)s1	-	-	-	32
CCCCCCCCN1C(=O)[C@H](CC(=O)NCCc2ccccc2OC)C[C@@]2(C(=O)OC)CCCCC=C12	-	-	-	-
O=c1c(-c2ccc([N+](=O)[O-])cc2)coc2c(O)c(O)ccc12	-	-	-	-
COc1ccc(CCNC(=O)c2ccc(Br)cc2)cc1	-	-	-	-
COc1ccc(CNCC#Cc2ccccc2)cc1	.	-	.	-
CCOc1ccccc1NC(=O)CSc1nnc2c(CC)c(C)nc(N)n12	-	7.9	-	-
CC(Nc1ccc(Br)cc1)C(=O)NC(=O)NC1CCCCC1 (configuration not stated)	-	-	-	-
Cc1ccccc1C(=O)Nc1ccc(C(=O)N/N=C/c2ccc(O)c(Br)c2)cc1	4.6	-	-	-
COC(=O)C1=C(C)NC(C)=C(C(=O)OC)C1c1cn(-c2ccccc2)nc1-c1ccco1	-	-	-	55
C[C@H](O)[C@@H]1C(=O)N2CCc3c([nH]c4c(-c5ccccc5)cccc34)[C@@H]2C[C@@H]1N(C)C(=O)c1ccco1	-	-	.	-
Cn1nc(C(=O)Nc2nc3ccccc3[nH]2)c2ccccc2c1=O	-	16.4	-	-
Cc1[nH]c2ccccc2c1/C=N/n1cnnc1	-	-	-	-
COc1cc(/C=N/NC(=S)N/N=C/c2cc(OC)c(OC)c(OC)c2)cc(OC)c1OC	-	-	-	-
CC1CCN(c2oc(-c3ccc(F)cc3)nc2C#N)CC1	-	7.8	-	-
O=C(N/N=C/c1ccc2c(c1)OCCO2)c1ccncc1	4.5	-	-	-
CC(C)Nc1nc(Nc2ccc(F)cc2)c2sccc2n1	-	-	-	-
O=C1/C(=C\c2ccco2)CCC/C1=C\c1ccco1	-	15.9	-	-
C/C(=N\NC(=O)c1ccncc1)c1ccc(N(C)C)cc1	4.7	-	-	-
COc1cccc(C(=O)N2CCC[C@@H]2C(=O)N2CCC[C@@H]2C(=O)NCc2ccccc2)c1	-	-	.	-
Cc1cc2cc3c(=O)[nH]c(=O)cc-3n(CC(O)C(O)C(O)CO)c2cc1C (configuration not stated)	-	-	-	-
Cc1cccc(NC(=O)c2cnc3sccn3c2=O)c1	-	-	-	-
O=C1OCCN1C(=O)[C@H]1[C@H](c2ccc([N+](=O)[O-])cc2)C(c2ccccc2)=NN1c1ccc(Br)cc1	4.8	-	-	-
Cc1ccccc1C(=O)N/N=C/c1ccccn1	-	10.4	-	-
C[N+](C)(C)CCNC(=O)c1ccccc1	-	-	-	-
SMILES	MsrA inh	SMARCA2 act	bovine MsrA act	KLK7 zymogen act
Cc1ccc(C(=O)N/C(=C\c2cccs2)c2nc3ccccc3[nH]2)cc1	4.6	-	-	-
COCCN1C(=O)[C@H]2C[C@@]13O[C@H](c1ccc(C(F)(F)F)cc1)N=C3C[C@H](c1ccccc1)[C@H]2C	-	-	.	-
COc1ccc(S(=O)(=O)N2CCOCC2)cc1NC(=O)CCCOc1ccccc1	-	-	-	-
O=C(/C=C/c1cccs1)Nc1ccc(N2CCOCC2)c(S(=O)(=O)Nc2ccccc2Cl)c1	-	-	-	-
COc1ccc(OC)c(CN2C(=O)CSCC2(C)C(=O)NCc2ccccc2)c1 (configuration not stated)	-	-	.	-
Cc1nccn1S(=O)(=O)c1ccc(Br)cc1Br	5.5	-	-	-
CC1CCCC(C)N1/N=C/c1cc(Br)c(O)c(Br)c1 (configuration not stated)	4.6	-	.	-
COc1cc(C(=O)N/C(=C\c2cn(C)c3ccccc23)C(=O)NCCCO)cc(OC)c1OC	4.7	-	-	-
CC(=O)Nc1c(-c2ccc(F)cc2)nc2ccccn12	-	-	-	-
O=S1(=O)c2c(cccc2N2CC[C@@H](O)C2)O[C@@H]2CCN1C2	.	-	.	-
COc1ccc(C=O)c(OCc2cn(CC(=O)c3ccc(O)cc3)nn2)c1	-	-	-	-
